Data as given in ChEMBL document CHEMBL1961873, “Compounds: GSK PKIS; Assays: Nanosyn kinase panel” (2012).

Experiments:
[1] = molecular target: Mitogen-activated protein kinase 3 (Homo sapiens) (UniProt P27361); conditions: at 1 µM;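 note: values are mean percent inhibition of MAPK3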
[2] = molecular target: SRSF protein kinase 3 (Homo sapiens) (UniProt Q9UPE1); conditions: at 0.1 µM
[3] = molecular target: SRSF protein kinase 3 (Homo sapiens) (UniProt Q9UPE1); conditions: at 1 µM
[4] = molecular target: Mitogen-activated protein kinase 14 (Homo sapiens) (UniProt Q16539); conditions: at 0.1 µM
Mitogen-activated protein kinase 14 (Homo sapiens), sequence (Q16539 whole entry): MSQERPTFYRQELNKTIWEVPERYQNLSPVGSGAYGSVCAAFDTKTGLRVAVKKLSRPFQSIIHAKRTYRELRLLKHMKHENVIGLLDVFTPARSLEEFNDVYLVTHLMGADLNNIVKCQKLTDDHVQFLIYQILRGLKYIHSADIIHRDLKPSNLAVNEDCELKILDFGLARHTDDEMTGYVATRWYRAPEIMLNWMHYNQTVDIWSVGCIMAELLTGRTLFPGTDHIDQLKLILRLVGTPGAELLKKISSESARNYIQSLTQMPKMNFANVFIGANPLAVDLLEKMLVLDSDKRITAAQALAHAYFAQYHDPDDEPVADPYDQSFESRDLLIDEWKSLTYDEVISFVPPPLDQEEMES

[5] = molecular target: Mitogen-activated protein kinase 14 (Homo sapiens) (UniProt Q16539); conditions: at 1 µM
[6] = molecular target: Mitogen-activated protein kinase 11 (Homo sapiens) (UniProt Q15759); conditions: at 0.1 µM
Mitogen-activated protein kinase 11 (Homo sapiens), sequence (Q15759 whole entry): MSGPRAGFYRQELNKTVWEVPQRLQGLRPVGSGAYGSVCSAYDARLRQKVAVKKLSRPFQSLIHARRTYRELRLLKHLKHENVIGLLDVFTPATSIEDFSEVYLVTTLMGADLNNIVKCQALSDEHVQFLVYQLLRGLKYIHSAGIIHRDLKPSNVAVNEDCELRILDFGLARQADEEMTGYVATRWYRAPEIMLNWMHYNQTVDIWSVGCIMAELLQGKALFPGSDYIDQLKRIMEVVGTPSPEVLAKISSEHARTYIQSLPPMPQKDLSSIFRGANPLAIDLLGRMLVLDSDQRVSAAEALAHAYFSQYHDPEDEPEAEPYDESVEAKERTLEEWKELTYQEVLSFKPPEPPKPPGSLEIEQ

[7] = molecular target: Mitogen-activated protein kinase 11 (Homo sapiens) (UniProt Q15759); conditions: at 1 µM
[8] = molecular target: T1, Mitogen-activated protein kinase 13 (Homo sapiens) (UniProt O15264); conditions: at 0.1 µM
T1 sequence (whole entry): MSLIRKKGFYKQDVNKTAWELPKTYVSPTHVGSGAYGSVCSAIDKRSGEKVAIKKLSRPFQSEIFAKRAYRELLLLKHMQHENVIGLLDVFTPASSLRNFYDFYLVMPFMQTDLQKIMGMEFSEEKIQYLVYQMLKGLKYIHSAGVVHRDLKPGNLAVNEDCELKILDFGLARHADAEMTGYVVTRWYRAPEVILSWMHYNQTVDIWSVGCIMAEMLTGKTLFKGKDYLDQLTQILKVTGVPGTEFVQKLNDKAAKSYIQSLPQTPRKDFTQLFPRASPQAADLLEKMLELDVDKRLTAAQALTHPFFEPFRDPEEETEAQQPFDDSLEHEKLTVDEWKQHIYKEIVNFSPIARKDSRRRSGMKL

[9] = molecular target: T1, Mitogen-activated protein kinase 13 (Homo sapiens); conditions: at 1 µM
[10] = molecular target: T2, Mitogen-activated protein kinase 12 (Homo sapiens) (UniProt P53778); conditions: at 0.1 µM
T2 sequence (whole entry): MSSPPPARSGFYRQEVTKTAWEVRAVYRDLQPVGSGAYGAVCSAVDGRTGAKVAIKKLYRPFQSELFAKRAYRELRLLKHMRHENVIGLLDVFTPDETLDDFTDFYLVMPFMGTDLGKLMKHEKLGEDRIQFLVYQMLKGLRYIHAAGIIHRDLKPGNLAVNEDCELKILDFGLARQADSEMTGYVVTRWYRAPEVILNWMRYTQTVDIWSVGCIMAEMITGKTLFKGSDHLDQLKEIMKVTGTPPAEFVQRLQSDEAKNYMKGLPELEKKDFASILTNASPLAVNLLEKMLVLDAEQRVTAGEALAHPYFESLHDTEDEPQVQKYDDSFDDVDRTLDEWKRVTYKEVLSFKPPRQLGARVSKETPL

SRSF protein kinase 3 (Homo sapiens), sequence (Q9UPE1 whole entry): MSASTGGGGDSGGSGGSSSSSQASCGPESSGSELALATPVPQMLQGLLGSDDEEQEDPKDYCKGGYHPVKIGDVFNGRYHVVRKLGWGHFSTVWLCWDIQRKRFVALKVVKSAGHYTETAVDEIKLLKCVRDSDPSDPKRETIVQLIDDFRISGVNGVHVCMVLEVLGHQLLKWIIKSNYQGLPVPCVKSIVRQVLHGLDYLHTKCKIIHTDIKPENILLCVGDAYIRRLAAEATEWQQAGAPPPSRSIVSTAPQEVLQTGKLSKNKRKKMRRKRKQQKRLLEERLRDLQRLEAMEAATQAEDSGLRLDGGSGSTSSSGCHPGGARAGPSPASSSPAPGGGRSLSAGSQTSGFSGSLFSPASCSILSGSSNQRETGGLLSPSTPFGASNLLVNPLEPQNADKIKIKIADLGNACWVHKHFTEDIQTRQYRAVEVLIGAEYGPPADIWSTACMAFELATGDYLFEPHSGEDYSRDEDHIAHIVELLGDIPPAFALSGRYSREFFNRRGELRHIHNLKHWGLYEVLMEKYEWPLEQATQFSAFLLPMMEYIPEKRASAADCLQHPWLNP
Mitogen-activated protein kinase 3 (Homo sapiens), sequence (P27361 whole entry): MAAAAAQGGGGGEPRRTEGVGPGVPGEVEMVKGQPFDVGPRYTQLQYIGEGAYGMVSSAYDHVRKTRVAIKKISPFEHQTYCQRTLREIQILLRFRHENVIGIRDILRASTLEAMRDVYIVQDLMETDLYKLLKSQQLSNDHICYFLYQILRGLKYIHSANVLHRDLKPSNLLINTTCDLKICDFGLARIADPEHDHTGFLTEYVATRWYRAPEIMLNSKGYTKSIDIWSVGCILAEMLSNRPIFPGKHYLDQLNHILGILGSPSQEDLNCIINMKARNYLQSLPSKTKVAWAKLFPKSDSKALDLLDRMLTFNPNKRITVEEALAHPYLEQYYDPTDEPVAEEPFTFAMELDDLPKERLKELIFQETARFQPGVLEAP

Compound | inhibition [1] | inhibition [2] | inhibition [3] | inhibition [4] | inhibition [5] | inhibition [6] | inhibition [7] | inhibition [8] | inhibition [9] | inhibition [10]
O=C(Nc1ccc(Oc2ccc3[nH]c(NC(=O)c4ccco4)nc3c2)cc1)Nc1cc(C(F)(F)F)ccc1F | 2.24% | 2.34% | 39.6% | 4.66% | 39.4% | 4.14% | 31.7% | 1.18% | 1.53% | -4.43%
COc1ccc(-c2nn3ncccc3c2-c2ccnc(Nc3cccc(C(F)(F)F)c3)n2)cc1 | 1.1% | -2.11% | -1.47% | 15% | 57.8% | 7.58% | 24.7% | 2.68% | 1.86% | 2.04%
COc1cc2ncnc(Nc3ccc4c(cnn4Cc4ccccc4)c3)c2cc1OC | 3.12% | -1.9% | -0.51% | 4.33% | 3.94% | 1.39% | 1.39% | 3.21% | 2.74% | 2.87%
C[C@@H](Oc1cc(-n2cnc3ccc(OC[C@@H](O)CO)cc32)sc1C(N)=O)c1ccccc1Cl | -2.21% | -1.72% | 0.27% | 2.66% | 3.54% | -1.66% | 1.86% | -3.13% | -2.7% | -0.19%
Nc1ccc(C#Cc2cncnc2Nc2ccc(OCc3cccc(F)c3)c(Cl)c2)cc1 | 1.8% | -1.31% | -1.26% | 7.8% | 8.07% | 5.64% | 6.16% | 2.44% | 1.41% | 2.15%
Nc1nccc(C#Cc2cncnc2Nc2ccc(OCc3cccc(F)c3)c(Cl)c2)n1 | 1.04% | 0.77% | -0.42% | 2.98% | 7.42% | 0.46% | 4.43% | 1.14% | 4.65% | 0.02%
NS(=O)(=O)c1ccc(N/N=C2\C(=O)Nc3ccc(Cl)cc32)cc1 | 4.54% | -0.26% | 0.76% | 0.03% | 4.11% | 3.71% | 5.91% | 1.25% | 3.33% | 0.26%
COc1cc2ncnc(Nc3ccc(C)c(O)c3)c2cc1OC | 7.04% | -1.99% | 0.42% | 5.71% | 22.1% | 6.38% | 17.4% | -2.57% | 6.31% | 2.43%
OCc1ccc(-c2nc(-c3ccccn3)c(-c3ccc4c(c3)OCO4)[nH]2)cc1 | 1.38% | 1.23% | -0.15% | 4.43% | 14.9% | 4.13% | 4.4% | 3.05% | 4.05% | 0.63%
NC(=O)c1sc(-n2cnc3ccccc32)cc1OCc1ccccc1Br | 4.22% | -0.27% | -0.72% | 8.45% | 23.1% | 1.2% | 4.68% | 4.65% | 5.08% | 3.45%
CN(C)C(=O)O[C@@H]1CN[C@@H](C#Cc2cc3ncnc(Nc4ccc(OCc5cccc(F)c5)c(Cl)c4)c3s2)C1 | 1.36% | -1.41% | -1.97% | 5.64% | 2.87% | 3.3% | 6.17% | 1.12% | 1.11% | 0.57%
CN(c1ccc(NC(=O)Nc2ccc(OC(F)(F)F)cc2)cc1)c1ccnc(Nc2cccc(S(N)(=O)=O)c2)n1 | 3.33% | -1.09% | 16.6% | 4.8% | 13.6% | 4.81% | 16.7% | 2.86% | 6.6% | 2.28%
NS(=O)(=O)c1cccc(-c2cc3ccncc3cc2OCc2ccccc2)c1 | 4.26% | -0.37% | -1.61% | 2.47% | 8.87% | 3.17% | 5.6% | -1.11% | 5.95% | 0.96%
Cc1ccc2c(-c3ccnc(Nc4ccc5c(c4)OCCO5)n3)c(-c3ccc(C(F)(F)F)cc3)nn2n1 | 3.87% | -2.01% | -1.1% | 3.33% | 23.2% | 1.91% | 5.75% | 0.71% | -1.27% | 0.73%
ON=C1CCc2cc(-c3nc(C4CCNCC4)[nH]c3-c3ccncc3)ccc21 | 0.97% | -1.32% | -2.19% | 25.4% | 73.7% | 7.03% | 33.1% | -0.29% | 0.95% | 1.31%
Cc1cc(Cl)cc2c1NC(=O)C2=NNc1ccc(S(N)(=O)=O)cc1 | 4.37% | 0.26% | -0.13% | -2.89% | 3.98% | 3.77% | 7.2% | -1.04% | 1.98% | 0.32%
CN1CCN(C(=O)c2ccc(NC(=O)Nc3ccc(N(C)c4ccnc(Nc5ccc(CS(C)(=O)=O)cc5)n4)cc3)cc2)CC1 | 4.83% | -0.32% | -1.14% | 3.65% | 4.32% | 3.2% | 3.23% | 1.15% | 1.91% | 1.54%

Compound | inhibition [1] | inhibition [2] | inhibition [3] | inhibition [4] | inhibition [5] | inhibition [6] | inhibition [7] | inhibition [8] | inhibition [9] | inhibition [10]
Cc1ccc(Nc2ccnc(Nc3cccc(C(N)=O)c3)n2)cc1O | 5.1% | 0.91% | 7.12% | 4.41% | 28% | 3.7% | 17.7% | -1.12% | 4.69% | -1.03%
CN(C)C(=O)O[C@H]1CN[C@H](C#Cc2cc3ncnc(Nc4ccc(OCc5cccc(F)c5)c(Cl)c4)c3s2)C1 | 3.14% | 0.23% | -1.8% | 1.35% | 7% | 0.51% | 1.53% | -0.2% | 2.51% | 0.18%
O=C1Nc2ccc(-c3cccnc3)cc2C1=Cc1cc(Br)c(O)c(Br)c1 | 1.77% | 1.44% | 1.95% | 5.87% | 7.67% | 1.48% | 1.36% | 1.39% | 3.3% | 2.25%
N#Cc1cccc(Nc2nccc(-c3cnn4ncccc34)n2)c1 | 35.8% | 0.24% | 3.11% | 3.74% | 14.6% | 3.01% | 14% | 12.9% | 47.1% | 4.57%
CS(=O)(=O)Nc1cccc(-c2ccc3c(NC(=O)C4CC4)n[nH]c3c2)c1 | 1.38% | -2.12% | -0.78% | -1.33% | 6.14% | 2.35% | 10.1% | -1.65% | 1.02% | 1.49%
Cc1ccc(O)cc1Nc1ccnc2ccc(S(C)(=O)=O)cc12 | 2.62% | -1.95% | -1.35% | 14% | 58.8% | 9% | 34.2% | 2.61% | 6.26% | 0.62%
Cc1ccc(C(=O)NC2CC2)cc1-c1ccc2[nH]ncc2c1 | -2.12% | 2.03% | -0.89% | 3.93% | 52.8% | 4.23% | 28.2% | -4.94% | -5.34% | -3.26%
NS(=O)(=O)c1ccc(-c2cc3ccncc3cc2OCc2ccccc2)cc1 | 3.1% | -2.09% | 3.53% | 7.07% | 8.35% | 2.71% | 6.57% | 5.51% | 3.8% | -0.17%
CS(=O)(=O)CCNCc1nc(-c2ccc3ncnc(Nc4ccc(OCc5cccc(C(F)(F)F)c5)cc4)c3c2)cs1 | 1.69% | 0.88% | -1.85% | 4.2% | 3.19% | 2.78% | 1.51% | 1.27% | 2.16% | 0.83%
COc1cccc(-n2ncc3c(N/N=C/c4ccc(S(C)(=O)=O)cc4)ncnc32)c1 | 1.55% | -0.64% | 1% | -3.8% | 4.7% | 0.81% | 1.99% | 1.44% | 6.79% | 2.12%
CCn1c(-c2nonc2N)nc2c(C#CC(C)(C)O)nc(OCCNC)cc21 | 4.08% | 0.05% | -0.46% | 6.16% | 7.38% | 2.05% | 2.15% | 4.59% | 5.13% | 3.83%
NS(=O)(=O)c1cccc(Nc2cc(-c3ccc(F)cc3)n[nH]2)c1 | 3.77% | -0.26% | 3.28% | 1.56% | 7.1% | 1.06% | 5.29% | 2.2% | 2.89% | -0.78%
CC(C)c1ccc2c(c1)NC(=O)/C2=N/Nc1ccc(S(N)(=O)=O)cc1 | -0.93% | -0.91% | -3.87% | 0.75% | -0.04% | -1.84% | 3.37% | -0.12% | -0.88% | 0.48%
COc1cccc(-n2ncc3c(N/N=C/c4ccc(C)cc4)ncnc32)c1 | 3.26% | 3.27% | 0.15% | 6.95% | 9.02% | 1.15% | 4.42% | 4.61% | 6.26% | 3.81%
Cc1cc(-c2ccccn2)cc(C)c1/C=C/c1cncc(-c2nn[nH]n2)c1 | 3.69% | -0.25% | -1.02% | 7.59% | 12.9% | 3.45% | 1.89% | 4.85% | 4.9% | 3.27%
CCS(=O)(=O)c1ccc(OC)c(Nc2ncc(-c3cccc(OC)c3)o2)c1 | -2.17% | 0.87% | 0.2% | 4.78% | 7.73% | 1.06% | 5.17% | 1.24% | 4.76% | -4.79%
